The whole screen tested about 68,000 compounds, of which about 2,700 (4%) showed an effect of 50% or more. Many of the other results were omitted from the sample, so strong results are more common in it than they were.
test system: Plasmodium berghei; test: Screen against P. berghei liver stage (PbLuc), transformed with Luciferase, at 2uM; type: functional, HepG2; conditions: tested at 2 uM

| SMILES | INHIBITION [%] |
| --- | --- |
| Cc1nc(CN2CCC(C(=O)O)(n3ccc(C(C)C)n3)CC2)co1 | 53.55 |
| COc1ncc(C(=O)NCc2ccc(Br)cc2)cn1 | 18.8 |
| CC(C)CN1C[C@H](COCc2ccccc2)Oc2ncccc2C1=O | 37.74 |
| CCOc1ccccc1OC1CCN(C(=O)c2cc[nH]n2)CC1 | 7.54 |
| CC(C)N1C(=O)CN(CCCO)CC1(C)C | -4.81 |
| C=C/C=c1\c(=C/C)oc2c(NCc3ccccc3)nc(CC)nc12 | 17.42 |
| O=C(NCc1cccnc1N1CCCCC1)c1ccc2[nH]nnc2c1 | 54.47 |
| O=C(c1cccnc1-c1ccoc1)N1C[C@@H]2CC[C@H]1C2 | -15.77 |
| Cn1ccc(CN2CCC(NC(=O)NC3CCCCC3)CC2)cc1=O | 54.85 |
| COc1ccccc1CC(=O)N1CCC(NCc2ccncc2)CC1 | 44.71 |
| CCc1nc(C(=O)N2CCN(CC)CC2)nn1-c1ccccc1Cl | 13.24 |
| Cc1cnc(N2CCOC(C(=O)NCc3ccccc3)C2)s1 (centres undefined) | 10.03 |
| COc1cc(C)c(CN2CCC3(CC2)C(C(=O)O)CC(=O)N3C)cc1C (centres undefined) | 1.82 |
| Cc1nc(CNCc2c(C(C)C)nn(C)c2N2CCOCC2)cs1 | 7.64 |
| NCc1n[nH]c(=O)n1-c1ccccc1Oc1ccccc1 | 28.73 |
| Cc1ccc(CC(=O)N2CCCCC2c2nc(C)cs2)cn1 (centres undefined) | -39.92 |
| COc1ccc(NC(=O)C(c2cccc(F)c2)N2CCOCC2)cc1 (centres undefined) | 26.65 |
| CN(C)CC(=O)N1Cc2ncn(C)c2C(COCC2CCOCC2)C1 (centres undefined) | 6.8 |
| CCc1nc(CN2CCN(C(=O)CCc3ccccc3)CC2)cs1 | 36.32 |
| CC(C)c1cc2c(s1)NC(c1ccccn1)NC2=O (centres undefined) | -23.17 |
| CCOc1ncccc1CNc1nnc(C)c(C)c1C#N | -27.71 |
| O=C(NCCn1ccc(-c2ccncc2)n1)c1ccc2c(c1)OCO2 | 6.33 |

| SMILES | INHIBITION [%] |
| --- | --- |
| Cc1nc(N)cc(C2CCN2CCOc2ccccc2)n1 (centres undefined) | -43.34 |
| COC(=O)CC(NC(=O)CCCn1cccn1)c1ccc(Cl)cc1 (centres undefined) | -18.57 |
| Cc1cccc(C)c1NC(=O)c1cccc(N(C)S(C)(=O)=O)c1C | -11.34 |
| O=C(NCC(=O)N1CCCC1)c1nn(-c2ccccc2F)cc1O | -8.52 |
| Cc1cc(NCCOCCS(C)(=O)=O)nc2ccccc12 | 53.16 |
| CS(=O)(=O)c1cccc(OCC(=O)N2CCCC2c2ccc[nH]2)c1 (centres undefined) | 9.27 |
| CCc1nnc(NC(=O)c2ccc(C3CCCN3CC(C)C)s2)s1 (centres undefined) | 52.98 |
| Cc1cc(C2CCCN2C(=O)c2ccc(OCC(N)=O)cc2)no1 (centres undefined) | 34.18 |
| CC(SCCC(=O)NC(N)=O)c1cccc(F)c1 (centres undefined) | 4.07 |
| Cc1nc2c(c(NC(C)C)n1)CCN(C(=O)CCO)CC2 | -13.61 |
| COc1cccc(CC(=O)N2CCCC2c2nc(C)c(F)c(O)n2)c1 (centres undefined) | 52.82 |
| Cc1nc(NCc2noc(C3CCCO3)n2)c2ccsc2n1 (centres undefined) | 59.01 |
| Cc1nc(N2CCCC2)nc2c1CCN(C(=O)NC1CCCC1)CC2 | 40.28 |
| Cc1ncnc2c1CCN(C(=O)c1ccncc1F)CC2 | 6.81 |
| Cc1cc(-c2cnn(CCNC(=O)c3cc[nH]n3)c2C2CC2)on1 | -2.47 |
| O=C(CCc1ccsc1)N1CCC(n2cc(CO)nn2)CC1 | -25.13 |
| NC(=O)c1nc2c(s1)CCN(Cc1ccccc1)CC2 | -14.74 |
| CN(C)C(=O)c1cccnc1SCc1ccccc1Cl | 17.31 |
| CCn1cc(NC(=O)NC2CCCc3c2cnn3CCO)cn1 (centres undefined) | 56.57 |
| Cc1nc2ccc(C(=O)N3CCN(CCO)[C@@H]4CS(=O)(=O)C[C@@H]43)cc2o1 | -85.34 |
| CCN1CCN(S(=O)(=O)N2CCc3ccccc3C2)[C@H]2CS(=O)(=O)C[C@H]21 | 25.37 |
| O=C(CC1CCCO1)NCc1ccc(Br)cc1F (centres undefined) | -7.89 |

| SMILES | INHIBITION [%] |
| --- | --- |
| COc1ccc(C[C@H]2CN(Cc3ccoc3)CC[C@H]2OC)cc1 | 10.71 |
| COCCNC(=O)Nc1ccc(-c2nc(C(C)C)no2)cc1 | 58.53 |
| CCc1nc(C)c(-c2nccn2CC2CC(=O)N(CC)C2)[nH]1 (centres undefined) | -5.65 |
| Cc1n[nH]c(C2CN(C(=O)c3ccc4c(c3)CCCC4)CCO2)n1 (centres undefined) | -1.87 |
| CC(C(=O)Nc1ccc(N2CCOCC2)nc1)n1cncn1 (centres undefined) | 43.32 |
| CC(=O)N[C@@H]1CN(C(=O)CC2CCOCC2)C[C@H]1O | -4.48 |
| O=C(NCC1(O)CCSC1)c1ccoc1 (centres undefined) | 22.4 |
| O=C(Nc1cc(-c2ccccc2)on1)N1CC[C@H](O)C1 | -9.71 |
| CNC(=O)c1csc(-c2cccnc2)n1 | 30.63 |
| COC(=O)C(c1cc(F)ccc1F)N(C)C(=O)c1cnccn1 (centres undefined) | -27.5 |
| COC[C@@]12CCO[C@@H]1CCN(C(=O)Cc1ccc(C)cc1)C2 | 11.37 |
| CN(Cc1nnc(-c2ccco2)o1)C1CCCN(c2cccnn2)C1 (centres undefined) | 53.03 |
| Cc1n[nH]c(C)c1-c1nccnc1CC1CCCN(C)C1 (centres undefined) | 31.98 |
| CN(C)CCOCC1CN(Cc2cccs2)Cc2ccnn2C1 (centres undefined) | -85.93 |
| O=C(NCc1ccccc1)c1nc2c(o1)CN(C(=O)c1cccnc1)C2 | 36.75 |
| Cn1ccnc1CN1CCc2ncnc(N3CCCC(C#N)C3)c2CC1 (centres undefined) | 23.64 |
| COc1cccc(-n2nnc(C(=O)N3CCCCCC3)c2C)c1 | 30.05 |
| O=C(NCCCn1ccnc1)N1CCCC1c1ccncc1 (centres undefined) | -1.27 |
| Cc1cc(C(O)CCNC(=O)c2ccc(Cl)s2)c(C)o1 (centres undefined) | -16.88 |
| CCCS(=O)(=O)N1CCC2(CCC(=O)N(Cc3ccccc3)C2)CC1 | 57.91 |

From ChEMBL document CHEMBL4513216, “Probing the Open Global Health Chemical Diversity Library for Multistage-Active Starting Points for Next-Generation Antimalarials” (ACS Infect Dis, 2020)
